According to PubChem BioAssay AID1259324 (C. David Weaver Laboratory, Vanderbilt University, 2017):
Screen size: about 34,000 compounds; fewer than 10 were called active.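 How the source made its calls: active means primary screen hit, no activity in plain HEK293 cells, and in GIRK2-only cells above 5% efficacy rising with concentration; inactive means the rest, including fluorescent compounds.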 The list is a sample of the results.

Target: G protein-activated inward rectifier potassium channel 2 (Homo sapiens) (UniProt P48051)
Sequence (P48051 whole entry, looked up): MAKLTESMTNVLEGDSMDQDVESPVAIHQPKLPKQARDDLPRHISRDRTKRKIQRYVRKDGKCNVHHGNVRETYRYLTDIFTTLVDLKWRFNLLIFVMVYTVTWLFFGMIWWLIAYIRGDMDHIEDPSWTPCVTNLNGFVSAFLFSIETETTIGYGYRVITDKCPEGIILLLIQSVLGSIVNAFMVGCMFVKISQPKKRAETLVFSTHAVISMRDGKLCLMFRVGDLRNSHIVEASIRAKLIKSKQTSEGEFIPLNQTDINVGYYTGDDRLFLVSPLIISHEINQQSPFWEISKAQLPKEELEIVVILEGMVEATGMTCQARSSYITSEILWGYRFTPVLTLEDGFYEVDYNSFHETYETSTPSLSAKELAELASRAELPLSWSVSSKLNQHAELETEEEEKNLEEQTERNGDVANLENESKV
Assay: GIRK2 activation atop partial GPCR stimulation – cell-based, HEK293, thallium flux, summary (AID 1259324)
Details: HEK293 GIRK2/NPY4 cells, thallium flux fluorescence

outcome, inactive:
CC(C)(C)C(=O)N1CCc2ccc(NS(=O)(=O)c3ccc(Cl)s3)cc21
COc1coc(C(=O)Nc2ccc(C(N)=O)cc2)cc1=O
Cc1cc(C(=O)Nc2nc(-c3cccs3)cs2)on1 inactive; active
Cc1c(C(=O)NCc2ccccc2Cl)nnn1-c1ccc(F)cc1
O=C(Cc1cc(-c2ccc(F)cc2)on1)N1CCc2ccccc21
COc1ccc(Cl)cc1C(=O)NCCNc1cc(-n2ccnc2C)ncn1
CCC(=O)Nc1ccc(SCC(=O)NCC2CCCO2)nn1 (stereo not drawn)
O=C(CCCS(=O)(=O)c1ccccc1)Nc1nc2c(F)cccc2s1
Cn1c(=O)c2cc(C(=O)NC3CCCCCC3)sc2n(C)c1=O
COc1ccc(C)cc1S(=O)(=O)NCC(c1ccc(F)cc1)N1CCN(C)CC1 (stereo not drawn)
CCOc1ccc(NC(=O)NCCCn2nc(-c3ccncc3)ccc2=O)cc1 inactive; active
COC(=O)c1c2c(nc3c1c(-c1ccccc1)nn3C1CCS(=O)(=O)C1)CCC2 (stereo not drawn)
O=C(NCC(O)c1ccc(C(F)(F)F)cc1)C1(c2cccs2)CCCC1 (stereo not drawn)
O=C(C1CCCCC1)N(CCN1CCOCC1)c1nc2c(Cl)cccc2s1
CCOc1ccc(-c2cc(=O)n(CC(=O)Nc3ccccc3F)cn2)cc1
O=C(c1cccs1)N1CCc2ccc(NS(=O)(=O)Cc3cccc(Cl)c3)cc21
Cc1cccc(NC(=O)c2cc(-c3ccco3)nc3c2c(C)nn3C2CCS(=O)(=O)C2)c1 (stereo not drawn)
O=C(Cc1ccc(-c2ccccc2)cc1)NCC1CCN(Cc2ccco2)CC1
COc1ccc(NC(=O)Cn2cc(OC)c(=O)cc2CSc2nccc(C)n2)cc1
COc1ccc(CCNC(=O)Nc2cc(N3CCCS3(=O)=O)ccc2C)cc1
O=C(NCCC1=CCCCC1)C(=O)NCc1nc(-c2ccccc2)no1
COc1ccc(NC(=O)N2CCN(c3cc(OC)nc(OC)n3)CC2)cc1
CCOc1ccc2ccccc2c1C(=O)N1CCN(c2ncnc3c2nnn3C)CC1
Cc1ccc(-n2ccnc2N2CCN(C(=O)c3cccs3)CC2)cc1
O=C(C1CC=CCC1)N1CCN(CCn2ccnc2)CC1 (stereo not drawn)
COc1ccccc1C1(CNC(=O)Cc2ccc(F)cc2)CCOCC1
CCOC(=O)N1CCN(C(c2ccccc2F)c2sc3nc(CC)nn3c2O)CC1 (stereo not drawn)
COc1ccccc1CCNC(=O)Cc1csc(NC(=O)C2CCC(=O)N2)n1 (stereo not drawn)
